Source: the supplement of paper PMC11732987, “Enantioselective OTUD7B fragment discovery through chemoproteomics screening and high-throughput optimisation” (Communications Chemistry, 2025)

Columns and labels:
Assay in all cases: log2 ratio of Biotin-Ahx-Ub-VS probe labelling (fragment/DMSO); higher = less target engagement (more negative = stronger competition), active = hit call of the paper (q ≤ 0.05, log2 ratio ≤ -1)
Settings in all cases: compound concentration: 200 uM; treatment time: 3 h
USP34 = USP34 (UniProt Q70CQ2)
Sequence of USP34 (Q70CQ2 whole entry, the tested form may be a part): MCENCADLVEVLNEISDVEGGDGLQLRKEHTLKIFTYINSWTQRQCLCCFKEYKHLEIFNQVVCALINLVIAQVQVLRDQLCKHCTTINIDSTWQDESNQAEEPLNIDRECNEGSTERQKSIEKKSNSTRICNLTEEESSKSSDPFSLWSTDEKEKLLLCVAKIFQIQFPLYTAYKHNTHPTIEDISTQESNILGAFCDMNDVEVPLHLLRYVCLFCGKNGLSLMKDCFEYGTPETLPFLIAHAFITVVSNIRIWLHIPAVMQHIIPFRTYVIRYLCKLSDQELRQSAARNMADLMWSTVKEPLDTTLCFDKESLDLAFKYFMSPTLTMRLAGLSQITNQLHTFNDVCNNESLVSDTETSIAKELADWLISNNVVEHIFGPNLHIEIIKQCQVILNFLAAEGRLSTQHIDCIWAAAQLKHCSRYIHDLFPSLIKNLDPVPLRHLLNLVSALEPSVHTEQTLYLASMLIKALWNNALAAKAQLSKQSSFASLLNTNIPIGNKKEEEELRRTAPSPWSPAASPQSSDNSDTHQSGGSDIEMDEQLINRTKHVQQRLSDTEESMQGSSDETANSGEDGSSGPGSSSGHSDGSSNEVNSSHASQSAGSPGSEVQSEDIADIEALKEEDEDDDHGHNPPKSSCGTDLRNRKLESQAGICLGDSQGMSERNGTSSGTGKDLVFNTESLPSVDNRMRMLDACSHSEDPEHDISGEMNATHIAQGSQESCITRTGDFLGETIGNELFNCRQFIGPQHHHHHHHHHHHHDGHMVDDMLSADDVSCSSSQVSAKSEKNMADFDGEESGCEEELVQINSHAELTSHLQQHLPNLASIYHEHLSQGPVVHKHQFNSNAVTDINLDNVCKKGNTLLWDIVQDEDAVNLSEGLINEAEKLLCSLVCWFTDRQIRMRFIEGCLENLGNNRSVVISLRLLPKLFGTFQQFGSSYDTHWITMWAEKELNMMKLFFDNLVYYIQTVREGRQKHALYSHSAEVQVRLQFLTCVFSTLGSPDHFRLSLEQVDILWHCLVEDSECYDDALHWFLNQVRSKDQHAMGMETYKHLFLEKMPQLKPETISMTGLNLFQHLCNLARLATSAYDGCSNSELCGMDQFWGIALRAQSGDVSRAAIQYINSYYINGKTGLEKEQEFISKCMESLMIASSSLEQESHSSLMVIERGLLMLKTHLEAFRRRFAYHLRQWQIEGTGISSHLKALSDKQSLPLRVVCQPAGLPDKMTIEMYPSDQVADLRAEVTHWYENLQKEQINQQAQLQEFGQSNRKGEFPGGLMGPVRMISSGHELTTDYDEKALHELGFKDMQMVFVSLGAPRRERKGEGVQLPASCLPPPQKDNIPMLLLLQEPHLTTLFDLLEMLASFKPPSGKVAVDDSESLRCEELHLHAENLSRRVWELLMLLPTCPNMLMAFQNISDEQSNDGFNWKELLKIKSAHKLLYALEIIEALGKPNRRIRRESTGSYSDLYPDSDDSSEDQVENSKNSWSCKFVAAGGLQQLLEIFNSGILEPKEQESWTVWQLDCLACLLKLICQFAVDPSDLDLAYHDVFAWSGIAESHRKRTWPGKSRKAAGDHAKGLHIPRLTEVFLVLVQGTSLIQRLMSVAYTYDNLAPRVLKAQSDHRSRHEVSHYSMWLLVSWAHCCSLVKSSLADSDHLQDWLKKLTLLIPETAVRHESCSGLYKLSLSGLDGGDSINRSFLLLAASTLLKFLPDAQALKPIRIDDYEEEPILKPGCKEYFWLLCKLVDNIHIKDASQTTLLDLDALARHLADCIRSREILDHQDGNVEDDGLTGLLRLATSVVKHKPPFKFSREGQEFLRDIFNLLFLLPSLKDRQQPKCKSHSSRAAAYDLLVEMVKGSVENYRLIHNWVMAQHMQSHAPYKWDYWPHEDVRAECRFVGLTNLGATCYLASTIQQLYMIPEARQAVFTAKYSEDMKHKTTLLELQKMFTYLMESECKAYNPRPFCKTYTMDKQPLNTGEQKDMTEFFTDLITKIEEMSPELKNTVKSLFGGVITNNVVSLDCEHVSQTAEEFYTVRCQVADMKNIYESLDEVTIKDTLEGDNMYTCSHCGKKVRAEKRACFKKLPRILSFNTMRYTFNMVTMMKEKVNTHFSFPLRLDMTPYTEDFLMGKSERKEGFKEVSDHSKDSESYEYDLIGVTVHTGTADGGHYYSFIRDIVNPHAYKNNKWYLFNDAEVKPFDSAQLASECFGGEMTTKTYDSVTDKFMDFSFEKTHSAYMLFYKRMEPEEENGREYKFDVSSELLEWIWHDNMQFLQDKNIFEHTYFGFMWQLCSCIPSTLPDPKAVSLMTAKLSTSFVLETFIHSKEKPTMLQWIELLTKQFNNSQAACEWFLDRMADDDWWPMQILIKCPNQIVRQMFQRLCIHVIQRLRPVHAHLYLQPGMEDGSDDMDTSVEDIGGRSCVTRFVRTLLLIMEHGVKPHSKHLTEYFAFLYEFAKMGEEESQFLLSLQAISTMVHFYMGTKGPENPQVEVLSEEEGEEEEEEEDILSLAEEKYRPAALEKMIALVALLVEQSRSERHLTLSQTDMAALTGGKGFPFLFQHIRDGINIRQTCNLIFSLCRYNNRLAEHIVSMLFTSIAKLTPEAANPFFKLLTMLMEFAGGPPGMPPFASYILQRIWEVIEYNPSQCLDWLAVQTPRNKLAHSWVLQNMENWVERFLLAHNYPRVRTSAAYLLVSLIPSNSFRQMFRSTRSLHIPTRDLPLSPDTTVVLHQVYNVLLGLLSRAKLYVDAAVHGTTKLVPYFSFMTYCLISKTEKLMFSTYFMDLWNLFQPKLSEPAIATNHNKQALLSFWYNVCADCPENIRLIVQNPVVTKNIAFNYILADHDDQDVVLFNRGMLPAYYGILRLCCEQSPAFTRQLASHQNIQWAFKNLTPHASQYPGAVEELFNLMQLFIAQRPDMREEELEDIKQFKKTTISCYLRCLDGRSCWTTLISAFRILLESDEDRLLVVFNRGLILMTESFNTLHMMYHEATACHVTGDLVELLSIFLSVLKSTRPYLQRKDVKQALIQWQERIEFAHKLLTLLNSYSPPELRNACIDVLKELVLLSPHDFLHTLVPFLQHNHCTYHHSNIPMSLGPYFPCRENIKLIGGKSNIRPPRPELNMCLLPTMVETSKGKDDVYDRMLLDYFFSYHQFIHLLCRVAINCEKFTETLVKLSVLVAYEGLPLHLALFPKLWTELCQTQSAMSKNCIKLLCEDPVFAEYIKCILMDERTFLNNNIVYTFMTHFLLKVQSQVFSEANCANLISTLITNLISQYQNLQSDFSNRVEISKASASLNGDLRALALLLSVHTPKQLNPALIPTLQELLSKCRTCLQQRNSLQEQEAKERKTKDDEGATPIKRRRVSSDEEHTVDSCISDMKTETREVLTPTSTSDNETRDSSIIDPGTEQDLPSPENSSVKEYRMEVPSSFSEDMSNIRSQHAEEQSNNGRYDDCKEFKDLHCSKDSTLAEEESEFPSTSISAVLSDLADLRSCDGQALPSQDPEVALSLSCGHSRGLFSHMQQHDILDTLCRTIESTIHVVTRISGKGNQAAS
Procedure, shortened: (§1)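 Global-median-normalised Spectronaut label-free quantities were compared by unpaired t-test, and values are average log2 ratios of fragment over vehicle. Only proteins with ≥2 unique peptides were used. HEK293T lysate (495 µg per sample) was treated in triplicate with fragment at 200 µM or vehicle for 3 h and then with Biotin-Ahx-Ub-VS at 0.5 µM final for 1 h. Labelled DUBs were then NeutrAvidin-enriched, digested with LysC and trypsin, and run by diaPASEF LC-MS/MS.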

USP36 = molecular target: T1, USP36 (UniProt Q9P275)
T1 sequence (whole entry): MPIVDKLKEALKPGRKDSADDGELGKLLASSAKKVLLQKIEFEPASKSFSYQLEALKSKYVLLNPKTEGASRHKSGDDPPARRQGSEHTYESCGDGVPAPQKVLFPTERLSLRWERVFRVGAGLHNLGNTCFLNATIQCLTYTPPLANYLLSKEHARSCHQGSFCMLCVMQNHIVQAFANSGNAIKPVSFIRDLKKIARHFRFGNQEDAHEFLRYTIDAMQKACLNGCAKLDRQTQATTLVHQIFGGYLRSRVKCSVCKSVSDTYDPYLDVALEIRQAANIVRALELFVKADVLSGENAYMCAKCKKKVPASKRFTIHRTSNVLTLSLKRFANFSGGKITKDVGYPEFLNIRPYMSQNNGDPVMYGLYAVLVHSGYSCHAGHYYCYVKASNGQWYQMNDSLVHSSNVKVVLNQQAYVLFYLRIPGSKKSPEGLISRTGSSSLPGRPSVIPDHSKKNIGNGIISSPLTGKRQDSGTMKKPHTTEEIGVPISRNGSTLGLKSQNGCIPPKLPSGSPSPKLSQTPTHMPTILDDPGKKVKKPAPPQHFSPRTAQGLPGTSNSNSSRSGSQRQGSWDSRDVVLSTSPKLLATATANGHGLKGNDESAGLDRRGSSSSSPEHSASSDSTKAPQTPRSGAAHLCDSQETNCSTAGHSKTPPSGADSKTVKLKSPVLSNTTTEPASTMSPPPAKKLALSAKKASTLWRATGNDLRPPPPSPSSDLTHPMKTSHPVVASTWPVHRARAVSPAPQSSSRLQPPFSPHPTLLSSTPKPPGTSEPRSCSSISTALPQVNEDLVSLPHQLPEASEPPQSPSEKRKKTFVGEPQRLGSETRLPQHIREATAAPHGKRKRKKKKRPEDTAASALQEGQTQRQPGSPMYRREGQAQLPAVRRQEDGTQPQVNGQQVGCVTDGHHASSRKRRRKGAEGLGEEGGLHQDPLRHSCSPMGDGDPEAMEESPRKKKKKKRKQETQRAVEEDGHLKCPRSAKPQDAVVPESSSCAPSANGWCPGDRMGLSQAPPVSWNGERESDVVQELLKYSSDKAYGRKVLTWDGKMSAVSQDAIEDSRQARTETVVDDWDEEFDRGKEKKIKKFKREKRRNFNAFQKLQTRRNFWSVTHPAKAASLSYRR
Procedure, shortened: as §1

USP38 = molecular target: T2, USP38 (UniProt Q8NB14)
T2 sequence (whole entry): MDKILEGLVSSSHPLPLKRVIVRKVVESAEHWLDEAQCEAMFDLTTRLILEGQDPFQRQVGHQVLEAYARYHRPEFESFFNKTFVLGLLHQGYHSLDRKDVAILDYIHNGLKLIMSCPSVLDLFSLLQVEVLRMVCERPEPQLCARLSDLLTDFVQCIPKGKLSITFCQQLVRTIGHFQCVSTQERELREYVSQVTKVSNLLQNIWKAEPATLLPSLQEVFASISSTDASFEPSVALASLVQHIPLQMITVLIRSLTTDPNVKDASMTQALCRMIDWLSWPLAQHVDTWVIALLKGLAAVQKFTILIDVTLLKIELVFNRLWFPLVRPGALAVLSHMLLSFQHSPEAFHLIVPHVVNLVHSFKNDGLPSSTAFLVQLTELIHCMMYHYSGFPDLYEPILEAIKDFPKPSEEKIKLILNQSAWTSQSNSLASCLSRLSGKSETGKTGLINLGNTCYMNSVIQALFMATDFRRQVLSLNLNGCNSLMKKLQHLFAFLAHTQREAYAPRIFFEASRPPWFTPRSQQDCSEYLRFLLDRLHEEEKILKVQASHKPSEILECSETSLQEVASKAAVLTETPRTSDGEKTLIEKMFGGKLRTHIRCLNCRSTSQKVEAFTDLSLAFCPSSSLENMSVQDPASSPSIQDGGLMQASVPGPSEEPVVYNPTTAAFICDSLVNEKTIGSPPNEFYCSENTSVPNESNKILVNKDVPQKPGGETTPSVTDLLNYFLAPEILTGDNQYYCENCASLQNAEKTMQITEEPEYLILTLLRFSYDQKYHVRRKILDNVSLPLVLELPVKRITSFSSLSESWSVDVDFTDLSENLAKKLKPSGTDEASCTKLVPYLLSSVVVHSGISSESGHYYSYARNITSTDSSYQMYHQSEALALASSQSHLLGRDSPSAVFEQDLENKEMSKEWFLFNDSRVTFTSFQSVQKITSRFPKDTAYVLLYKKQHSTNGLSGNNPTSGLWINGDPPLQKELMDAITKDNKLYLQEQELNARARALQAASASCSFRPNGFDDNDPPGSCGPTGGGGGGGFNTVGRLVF
Procedure, shortened: as §1

USP39 = molecular target: T3, USP39 (UniProt Q53GS9)
T3 sequence (whole entry): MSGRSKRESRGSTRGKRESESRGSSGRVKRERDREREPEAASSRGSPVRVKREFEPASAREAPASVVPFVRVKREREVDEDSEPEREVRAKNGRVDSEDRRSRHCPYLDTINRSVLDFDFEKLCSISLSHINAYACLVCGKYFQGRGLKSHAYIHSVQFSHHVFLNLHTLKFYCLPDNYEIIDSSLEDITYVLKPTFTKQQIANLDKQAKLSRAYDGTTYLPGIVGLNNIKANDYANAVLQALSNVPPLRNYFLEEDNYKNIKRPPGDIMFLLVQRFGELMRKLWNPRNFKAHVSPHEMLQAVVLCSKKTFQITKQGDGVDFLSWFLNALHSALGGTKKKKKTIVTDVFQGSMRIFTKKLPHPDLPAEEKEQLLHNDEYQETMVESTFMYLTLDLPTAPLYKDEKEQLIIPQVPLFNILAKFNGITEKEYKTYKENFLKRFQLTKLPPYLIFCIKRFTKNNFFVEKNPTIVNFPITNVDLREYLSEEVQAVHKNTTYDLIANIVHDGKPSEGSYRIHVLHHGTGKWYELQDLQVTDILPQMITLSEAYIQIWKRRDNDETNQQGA
Procedure, shortened: as §1

USP4 = molecular target: T4, USP4 (UniProt Q13107)
T4 sequence (whole entry): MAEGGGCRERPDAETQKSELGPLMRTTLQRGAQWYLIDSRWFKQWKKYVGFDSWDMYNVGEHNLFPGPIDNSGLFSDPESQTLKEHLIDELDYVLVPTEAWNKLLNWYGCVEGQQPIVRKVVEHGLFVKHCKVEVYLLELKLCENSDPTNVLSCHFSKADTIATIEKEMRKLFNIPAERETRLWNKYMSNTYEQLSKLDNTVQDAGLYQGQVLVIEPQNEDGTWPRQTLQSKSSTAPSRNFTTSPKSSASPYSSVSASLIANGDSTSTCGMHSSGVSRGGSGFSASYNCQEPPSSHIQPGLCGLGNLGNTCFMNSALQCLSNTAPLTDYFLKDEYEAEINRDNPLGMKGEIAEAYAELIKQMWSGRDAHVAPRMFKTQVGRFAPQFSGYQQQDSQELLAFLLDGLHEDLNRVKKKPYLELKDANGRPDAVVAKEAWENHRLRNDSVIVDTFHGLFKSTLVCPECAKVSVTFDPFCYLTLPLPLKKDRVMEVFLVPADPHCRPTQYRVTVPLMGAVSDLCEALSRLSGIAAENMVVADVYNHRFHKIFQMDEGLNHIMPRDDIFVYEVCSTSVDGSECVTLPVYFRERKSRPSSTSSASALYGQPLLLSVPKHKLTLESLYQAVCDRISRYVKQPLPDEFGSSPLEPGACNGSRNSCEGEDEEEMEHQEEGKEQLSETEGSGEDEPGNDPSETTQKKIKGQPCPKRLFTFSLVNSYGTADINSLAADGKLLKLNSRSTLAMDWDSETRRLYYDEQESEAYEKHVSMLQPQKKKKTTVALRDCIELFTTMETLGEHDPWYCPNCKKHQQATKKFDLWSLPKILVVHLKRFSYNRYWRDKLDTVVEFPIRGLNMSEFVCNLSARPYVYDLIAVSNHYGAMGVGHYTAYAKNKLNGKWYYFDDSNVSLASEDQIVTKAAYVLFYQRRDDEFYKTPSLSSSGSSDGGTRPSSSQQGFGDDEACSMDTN
Procedure, shortened: as §1

Measured: log2 ratio of Biotin-Ahx-Ub-VS probe labelling

O=C(CCl)Nc1cccc2ncccc12
inactive: USP34 -0.104 | USP36 0.45 | USP38 0.13 | USP39 0.472 | USP4 0.0333
